Reference: PubChem BioAssay AID2685 (National Center for Advancing Translational Sciences (NCATS), 2010)
About 2,100 (0.66%) of roughly 320,000 compounds were called active. About 53% were inconclusive and are not listed. Calls follow the shape of the dose curve; as a rule, active = well fitted inhibition curve with a large enough effect in the signal ratio, with a control signal flat (not every such curve was filed as active); inconclusive = small, poorly fitted or top-dose-only effect, or effect the other way, or a change in a side signal; inactive = flat fitted curve, though single readings scatter; the % refers to the signal ratio. The entries come from a sample that favours actives as a whole.

test: qHTS Assay for Lipid Storage Modulators in Drosophila S3 Cells; settings: BODIPY lipid droplet fluorescence, 18-24 h, cells fed with added oleic acid; cell number change: measured here: cell count max response; series mostly up to 46.1 µM; lipid storage change, negative = inhibition: at the top concentration;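 as to cell number change: cells counted by Cell Tracker Red CMTPX staining in the red channel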; as to lipid storage change, negative = inhibition: % is scaled to controls: 0 for no effect and ±100 for the full control effect
Method in brief: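 Drosophila S3 cells got compounds at several concentrations plus oleic acid (400 uM solution). Laser-scanning cytometry with 488 nm excitation read lipid droplets at 500-530 nm and cells at 575-640 nm. Percent activity was relative to 20 uM Triacsin C.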
Potency is read from the fitted curve at half-maximal effect.

| Compound | outcome | cell number change [%] | Potency | lipid storage change, negative = inhibition |
| --- | --- | --- | --- | --- |
| CN(c1ccccc1)S(=O)(=O)c1ccc(C(=O)NCc2ccccc2F)cc1 |  | -21.4 | 13 µM (active) |  |
| CCOC(=O)CSc1ccc(S(=O)(=O)N2CCCCC2)cc1[N+](=O)[O-] |  | 12.9 |  | 11.2% (inactive) |
| COc1ccc(Cl)cc1NC(=O)COC(=O)CNC(=O)c1ccc([N+](=O)[O-])c(C)c1 | inactive | 7.48 |  |  |
| CC1=CC2=NC(=O)/C(=C\c3ccc(-c4ccc(Cl)cc4)o3)C(=N)N2O1 | inactive | 5.59 |  |  |
| Cn1cc([N+](=O)[O-])c(C(=O)Nc2ccc(Br)cn2)n1 |  |  |  | 1.79% (inactive) |
| CCOC(=O)C1=C(C)NC(=O)NC1c1ccc(OC(=O)c2ccco2)cc1 (stereo not given) |  | -14 |  | 3.41% (inactive) |
| CC(Sc1nc(N2CCOCC2)nc(N2CCOCC2)n1)C(=O)Nc1ccccc1 (stereo not given) |  | -7.21 |  | 0.66% (inactive) |
| CCCOc1ccc(N2C(=O)C3ON(c4ccccc4)C(CCC)C3C2=O)cc1 (stereo not given) |  | 10.7 | 18.4 µM (active) |  |
| COc1ccc(OC)c(CCNC(=O)Cn2cccc2C(=O)c2ccccc2C)c1 |  | 3.16 |  | 3.63% (inactive) |
| CN(CC(=O)OCC(N)=O)S(=O)(=O)c1ccc(Cl)cc1 |  | -16.4 |  | 11.6% (inactive) |
| CCN1CCN(C(=S)Nc2ccc(C(C)=O)cc2)CC1 |  |  |  | 9.37% (inactive) |
| COc1cc(-c2cc(-c3ccc(N)cc3)[nH]c(=O)c2C#N)cc(OC)c1OC |  | 28 |  | 11.6% (inactive) |
| COc1cc(C(C[N+](=O)[O-])c2c(C)[nH]c3ccccc23)ccc1O (stereo not given) | inactive | 20.5 |  |  |
| COc1ccc(NS(=O)(=O)c2cc(NC(=O)Cc3c(F)cccc3Cl)ccc2OC)cc1 |  | -6.83 |  | 6.88% (inactive) |
| Cn1c(SCC(=O)Nc2ccc(Cl)cc2F)nnc1-c1ccco1 |  | 9.91 | 23.1 µM (active) |  |
| COC(=O)CN(c1cccc(OC)c1)S(C)(=O)=O |  | -6.69 | 16.4 µM (active) |  |
| CCC(C)[C@H](NC(=O)NCc1ccccc1Cl)C(=O)OC (stereo not given in full) |  | -19 |  | 7% (inactive) |
| Clc1ccc(-c2nnc(CNC3CC3)o2)cc1 |  | 6.34 |  | 15.9% (inactive) |
| Cc1sc(NC(=O)c2ccco2)c(C(c2cccnc2)N2CCN(CCO)CC2)c1C (stereo not given) |  | -13.8 |  | -3.36% (inactive) |
| O=C(C1CC(=O)N(c2ccccc2)C1)N1CCN(C2=NS(=O)(=O)c3ccccc32)CC1 (stereo not given) | inactive |  |  |  |
| O=C(C1=C(O)C(=O)N(CC2CCCO2)C1c1ccccc1Cl)c1ccco1 (stereo not given) |  | -3.95 | 6.51 µM (active) |  |
| CCC(c1nnnn1Cc1ccco1)N1CCN(C(=O)c2ccco2)CC1 (stereo not given) |  | 0.561 |  | 3.59% (inactive) |

| Compound | outcome | cell number change [%] | Potency | lipid storage change, negative = inhibition |
| --- | --- | --- | --- | --- |
| COc1ccc(CN2CC(C(=O)NCCc3ccc(C)cc3)CC2=O)cc1 (stereo not given) |  | 1.29 |  | 6.44% (inactive) |
| Cc1[nH]c2ccccc2c1SCCNC(=O)c1ccc(S(=O)(=O)N2CCCC2)cc1 |  | -15.8 |  | 15.4% (inactive) |
| Cc1nnc(SCC(=O)Nc2ccc(N3CCOCC3)cc2)n1-c1ccccc1 |  | -17.5 |  | -19.7% (inactive) |
| CN1CCN(CCC(=O)Nc2ccc(F)c(F)c2)CC1 |  | -0.365 |  | -5.86% (inactive) |
| COc1ccc(C(C)N2CC34C=CC(O3)C(C(=O)OCC(C)C)C4C2=O)cc1 (stereo not given) |  | -0.854 |  | 2.76% (inactive) |
| CCCCNc1c(-c2ccc(-c3cccc(Cl)c3)cc2)nc2ccccn12 |  | 5.08 | 23.1 µM (active) |  |
| Nc1nc(N2CCN(C(=O)c3ccco3)CC2)nc2ccccc12 |  | 7.42 |  | 3.78% (inactive) |
| COc1ccc(C(=O)Nc2cccc(S(=O)(=O)NC3=NCCCCC3)c2)cc1 |  | -1.04 |  | 10.1% (inactive) |
| Cc1ccccc1S(=O)(=O)Nc1cccnc1 |  | 1.91 |  | 4.78% (inactive) |
| CCOC(=O)c1ccc(NC(=O)CSc2nnc(CNC(=O)c3ccco3)o2)cc1 |  | -21.5 | 3.66 µM (active) |  |
| Cc1ccc(C(=O)Nc2cccc(C(F)(F)F)c2)cc1Nc1ncnc2nc[nH]c12 |  | -0.327 |  | 14.7% (inactive) |
| Cc1cc(NC(C)C)n2c(nc3ccccc32)c1C#N |  | -88.9 | 16.4 µM (active) |  |
| COC(c1ccccc1)c1nnc(CCC(=O)N2CCN(C3CCCC3)CC2)o1 (stereo not given) | inactive | 22.7 |  |  |
| COC(=O)C(C)N(c1ccc(C)cc1)S(=O)(=O)c1c(C)[nH]c(=O)[nH]c1=O (stereo not given) |  | 6.83 | 25.9 µM (active) |  |
| CCOc1ccc(S(=O)(=O)N2CCC(C(=O)N3CCN(Cc4ccccc4)CC3)CC2)cc1 |  | -0.232 |  | -20.9% (inactive) |
| CCc1ccc(NC(=S)N(CCN2CCOCC2)Cc2ccccc2F)cc1 |  | 13.9 |  | 5.57% (inactive) |
| O=C(COc1cccc(C(F)(F)F)c1)Nc1cccnc1 |  | 28.7 |  | -7.09% (inactive) |
| O=C(COC(=O)CCc1c[nH]c2ccccc12)Nc1ccc([N+](=O)[O-])cc1 |  | -0.284 |  | -0.164% (inactive) |
| CN(C(=O)C1CCC(=O)N(Cc2ccccc2F)C1)C1CCOCC1 (stereo not given) |  | 7.76 |  | 0.902% (inactive) |
| O=C1COc2ccc(S(=O)(=O)N3CCN(c4cccc(Cl)c4)CC3)cc2N1 |  | -0.295 |  | 8.29% (inactive) |
| CSc1ccccc1OCc1cc(C(=O)N(C)CC2COCCO2)no1 (stereo not given) |  | 5.77 |  | -7.6% (inactive) |
| Cc1ccc(Nc2ccccc2)nn1 |  | 17 |  | 5.52% (inactive) |
